The nature of test [1]: qHTS assay to identify small molecule inhibitors of chordoma cells - UCH-1 (AID 1259355). Further: nearly all actives have a fitted effect of over 55% in size. Further: potency means the concentration at half of the fitted maximal effect; series mostly up to about 46 µM. In a few lines: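 Seed 800 cells per well; incubate overnight at 37 C, 5% CO2. Add test compounds (15 concentrations), then the auranofin–topoisomerase-agent combination. Incubate 48hr, add CellTiter-Glo, wait 30min, read luminescence.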
(In general: In qHTS, concentration-response curves come from the screen itself.)

A short description of test [2]: qHTS assay to identify small molecule inhibitors of chordoma cells - UCH-2 (AID 1259356). Further: potency means the concentration at half of the fitted maximal effect.
A short description of test [3]: P-glycoprotein substrates identified in KB-8-5-11 adenocarcinoma cell line, qHTS therapeutic library screen (AID 1346987). Further: nearly all actives have a fitted effect of over 65% in size. Further: potency means the concentration at half of the fitted maximal effect. In a few lines:
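KB-8-5-11, a colchicine-selected P-gp-overexpressing KB-3-1 subline, was grown without colchicine for the assay. Cells were seeded at 500 cells/well, dosed in concentration-response and incubated 72 h at 37 degree C, 5% CO2. Viability was read by CellTiter-Glo luminescence.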

The nature of test [4]: NS1 protein of Zika virus - qHTS assay to identify small molecule inhibitors in human HEK 293 cells (AID 1347053). Further: nearly all actives have a fitted effect of over 55% in size. Further: potency means the concentration at half of the fitted maximal effect. Summed up:
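HEK 293 cells, seeded 20 h at 37 C, were pretreated with compound 1 h, then infected with ZIKV MR766 (MOI = 0.5) for 24 h. NS1 was read by TR-FRET with two anti-NS1 antibodies, normalized to uninfected and infected wells.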

Test [5] can be described thus: qHTS for Inhibitors of the Functional Ribonucleoprotein Complex (vRNP) of Lassa (LASV) Arenavirus: LASV Primary Screen - GLuc reporter signal (AID 1347082; calls by dose curve; tested in HEK293 reporter line; further: nearly all actives have a fitted effect of over 60% in size; further: potency means the concentration at half of the fitted maximal effect).
Test [6] in a line: qHTS for Inhibitors of the Functional Ribonucleoprotein Complex (vRNP) of Lassa (LASV) Arenavirus: Viability assay - alamar blue signal for LASV Primary Screen (AID 1347083; calls by dose curve; tested in HEK293 reporter line; further: nearly all actives have a fitted effect of over 80% in size; further: potency means the concentration at half of the fitted maximal effect).
Test [7] in a line: qHTS for Inhibitors of the Functional Ribonucleoprotein Complex (vRNP) of Lymphocytic Choriomeningitis Arenaviruses (LCMV): Viability assay - alamar blue signal for LCMV Primary Screen (AID 1347085; calls by dose curve; tested in HEK293 reporter line; further: nearly all actives have a fitted effect of over 80% in size; further: potency means the concentration at half of the fitted maximal effect).
The nature of test [8]: qHTS Screen of the MIPE 4.0 Collection Against Ewings Sarcoma (TC32) (AID 1259256). Further: nearly all actives have a fitted effect of over 45% in size. Further: potency means the concentration at half of the fitted maximal effect. Summed up: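 CellTiter-Glo luminescence after 48 h compound exposure (titration) gave viability; percent activity used DMSO-treated cells as no inhibition and medium-only wells as full inhibition. Cells grown in RPMI/5% FBS, dosed 4 h post-seeding.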
The nature of test [9]: Natriuretic polypeptide receptor (hNpr1) antagonism - Pilot counterscreen GloSensor control cell line (AID 1347045; calls by dose curve; further: series mostly up to about 38 µM). In a few lines: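 HEK293 cGMP GloSensor cells preloaded 2 h with 2% GloSensor reagent, then compound 30 min before baseline luminescence read. Stimulated with 50 uM sodium nitroprusside, 20 min at room temperature, then read again; counterscreen for Npr1 antagonism.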
On the technique in general: A counterscreen serves to expose hits that act by an unwanted route or on another target.

Test [10] addresses Atrial natriuretic peptide receptor 1 (Homo sapiens) (UniProt P16066). Put plainly: Natriuretic polypeptide receptor (hNpr1) antagonism - Pilot screen (AID 1347049; calls by dose curve;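 further: agonist-evoked cGMP luminescence read 20 min after hNppA addition; series mostly up to about 58 µM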). Summed up: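 Readout is cGMP-driven firefly luciferase luminescence in HEK293 cells carrying hNpr1 and a PDE5-domain GloSensor, read before and 20 min after 0.1 nM hNppA stimulation. Cells had 2% substrate reagent for 2 h and test compound for 30 min.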

Test [11] deals with Atrial natriuretic peptide receptor 2 (Homo sapiens) (UniProt P20594). Put plainly: Natriuretic polypeptide receptor (hNpr2) antagonism - Pilot subtype selectivity assay (AID 1347050; calls by dose curve). In a few lines:
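Pilot selectivity screen against hNpr2: HEK293 cGMP-sensor cells are treated with LOPAC1280 compounds, then with hNppC peptide at 1 nM final. The cGMP-driven luminescence change over 20 min at room temperature is the read-out.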

Test [12] has as its target T1, Tyrosine-protein phosphatase non-receptor type substrate 1 (Homo sapiens) + Leukocyte surface antigen CD47 (Homo sapiens) (UniProt P78324+Q08722). Description: CD47-SIRPalpha protein protein interaction - LANCE assay qHTS validation (AID 1347057; active means well fitted curve in the direction sought with a large enough effect in the signal ratio, with a control signal flat, not every such curve was filed as active; the % refers to the signal ratio; further: series mostly up to about 38 µM). Summed up:
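First, His-tagged CD47 and Eu-labelled anti-His antibody met the compound for 30 min; next, site-specifically biotinylated SIRPalpha was added for 30 min; finally streptavidin-APC was added before reading the TR-FRET ratio.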
Background: TR-FRET usually uses a lanthanide donor and a delayed reading to cut background.

Test [13] addresses T1, Tyrosine-protein phosphatase non-receptor type substrate 1 (Homo sapiens) + Leukocyte surface antigen CD47 (Homo sapiens). Put plainly: CD47-SIRPalpha protein protein interaction - HTRF assay qHTS validation (AID 1347058; active means well fitted curve in the direction sought with a large enough effect in the signal ratio, not every such curve was filed as active; the % refers to the signal ratio;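 further: recombinant soluble extracellular CD47 with His tag and biotinylated SIRPalpha domains; series mostly up to about 38 µM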). In a few lines:
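TR-FRET read (Ch1/Ch2 ratio) of soluble extracellular CD47 and Avi-biotinylated SIRPalpha domains in PBS pH 7.4 with 0.05% IGEPAL; 7-point compound titration. Sequential 30 min room-temperature steps; non-biotinylated SIRPalpha as control inhibitor.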

Test [14] has the same target. Description: CD47-SIRPalpha protein protein interaction - Alpha assay qHTS validation (AID 1347059).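 Further: bead proximity luminescence from CD47 binding SIRPalpha after compound preincubation with SIRPalpha.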 Summed up: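 Binding is measured by AlphaScreen proximity: Ni-NTA acceptor beads capture His-CD47, streptavidin donor beads capture biotin-SIRPalpha. Each of three additions (SIRPalpha with compound, CD47, beads) incubates 30 min at room temperature protected from light.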

Test [15] has as its target Parathyroid hormone/parathyroid hormone-related peptide receptor (Homo sapiens) (UniProt Q03431). Put plainly: qHTS for PTHR1 Agonists: Optimization Screen against the NCGC LOPAC library (AID 1347079).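 Further: GloSensor cAMP luminescence in HEK-293 GP2 cells expressing human PTHR1 with IBMX.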 Summed up:
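Agonist readout: GloSensor cAMP luminescence, read after 15 min at room temperature. HEK-293-derived GP2 line carries PTHR1; compounds tested as a titration for 1 hr at 37C in presence of IBMX. M-PTH (1-15) served as control.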

Several values for one entry are separate records, joined by “and”; a condition that tells them apart may be missing. Identical values can stand only once. Inconclusive results are not listed. A structure can be active in one record and inactive in another. Activity calls are given as the source filed them. Unless noted, the call rests on the fitted dose curve; in most records, active means well fitted curve in the direction sought with a large enough effect; inconclusive means small, poorly fitted or top-dose-only effect, or another doubt; inactive means no such curve, though single readings can be large; an effect the other way counts as inactive or inconclusive.

T1 sequence (P78324 whole entry, looked up): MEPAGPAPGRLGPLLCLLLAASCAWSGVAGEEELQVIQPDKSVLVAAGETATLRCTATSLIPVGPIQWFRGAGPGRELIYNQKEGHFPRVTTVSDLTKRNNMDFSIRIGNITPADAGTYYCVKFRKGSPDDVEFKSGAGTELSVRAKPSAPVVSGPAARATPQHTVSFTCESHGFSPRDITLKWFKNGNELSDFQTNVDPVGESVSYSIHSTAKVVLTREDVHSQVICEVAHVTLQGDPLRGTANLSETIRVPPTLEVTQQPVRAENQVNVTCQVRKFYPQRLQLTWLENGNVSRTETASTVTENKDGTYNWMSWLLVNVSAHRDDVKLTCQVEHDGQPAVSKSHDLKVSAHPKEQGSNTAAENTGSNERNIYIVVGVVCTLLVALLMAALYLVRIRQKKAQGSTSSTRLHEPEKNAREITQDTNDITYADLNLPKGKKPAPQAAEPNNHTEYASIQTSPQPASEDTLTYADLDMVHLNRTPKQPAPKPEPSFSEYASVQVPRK
T1 sequence (Q08722 whole entry, looked up): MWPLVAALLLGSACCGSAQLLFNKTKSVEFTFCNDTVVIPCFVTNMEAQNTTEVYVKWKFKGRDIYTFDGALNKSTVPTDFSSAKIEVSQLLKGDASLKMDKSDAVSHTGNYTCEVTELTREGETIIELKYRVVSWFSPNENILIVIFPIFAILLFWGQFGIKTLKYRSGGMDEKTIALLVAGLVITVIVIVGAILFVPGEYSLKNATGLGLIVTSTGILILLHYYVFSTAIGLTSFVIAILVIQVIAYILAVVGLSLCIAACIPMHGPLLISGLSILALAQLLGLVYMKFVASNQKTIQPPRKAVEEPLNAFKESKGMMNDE
Sequence of Atrial natriuretic peptide receptor 1 (Homo sapiens) (P16066 whole entry, looked up): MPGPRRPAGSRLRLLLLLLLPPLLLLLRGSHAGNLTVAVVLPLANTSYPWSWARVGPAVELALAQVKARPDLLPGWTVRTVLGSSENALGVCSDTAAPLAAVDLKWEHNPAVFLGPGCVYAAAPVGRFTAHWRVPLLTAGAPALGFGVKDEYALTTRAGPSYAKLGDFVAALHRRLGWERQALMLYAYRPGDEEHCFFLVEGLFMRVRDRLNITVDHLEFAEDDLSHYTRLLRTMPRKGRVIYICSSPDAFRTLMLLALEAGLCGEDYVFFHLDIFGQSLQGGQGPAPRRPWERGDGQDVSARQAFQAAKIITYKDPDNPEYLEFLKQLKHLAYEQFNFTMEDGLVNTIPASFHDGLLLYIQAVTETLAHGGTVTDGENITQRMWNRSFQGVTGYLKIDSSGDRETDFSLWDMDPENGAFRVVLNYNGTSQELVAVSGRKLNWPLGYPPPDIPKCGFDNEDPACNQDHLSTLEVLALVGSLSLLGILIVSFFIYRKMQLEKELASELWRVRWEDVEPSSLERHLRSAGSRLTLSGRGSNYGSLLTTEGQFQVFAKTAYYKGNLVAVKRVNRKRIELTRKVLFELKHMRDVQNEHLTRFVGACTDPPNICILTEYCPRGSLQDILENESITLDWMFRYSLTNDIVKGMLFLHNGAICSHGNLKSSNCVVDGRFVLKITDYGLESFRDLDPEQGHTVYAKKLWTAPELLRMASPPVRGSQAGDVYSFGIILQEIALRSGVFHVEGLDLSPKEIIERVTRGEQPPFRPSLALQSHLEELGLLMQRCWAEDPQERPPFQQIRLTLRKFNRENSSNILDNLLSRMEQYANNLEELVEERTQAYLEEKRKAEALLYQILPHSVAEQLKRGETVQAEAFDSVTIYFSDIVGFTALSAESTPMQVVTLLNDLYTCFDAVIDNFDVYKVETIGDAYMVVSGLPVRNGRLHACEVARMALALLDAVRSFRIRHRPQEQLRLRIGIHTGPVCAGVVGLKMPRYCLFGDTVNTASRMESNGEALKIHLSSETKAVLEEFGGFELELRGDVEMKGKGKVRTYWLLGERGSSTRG
Sequence of Parathyroid hormone/parathyroid hormone-related peptide receptor (Homo sapiens) (Q03431 whole entry, looked up): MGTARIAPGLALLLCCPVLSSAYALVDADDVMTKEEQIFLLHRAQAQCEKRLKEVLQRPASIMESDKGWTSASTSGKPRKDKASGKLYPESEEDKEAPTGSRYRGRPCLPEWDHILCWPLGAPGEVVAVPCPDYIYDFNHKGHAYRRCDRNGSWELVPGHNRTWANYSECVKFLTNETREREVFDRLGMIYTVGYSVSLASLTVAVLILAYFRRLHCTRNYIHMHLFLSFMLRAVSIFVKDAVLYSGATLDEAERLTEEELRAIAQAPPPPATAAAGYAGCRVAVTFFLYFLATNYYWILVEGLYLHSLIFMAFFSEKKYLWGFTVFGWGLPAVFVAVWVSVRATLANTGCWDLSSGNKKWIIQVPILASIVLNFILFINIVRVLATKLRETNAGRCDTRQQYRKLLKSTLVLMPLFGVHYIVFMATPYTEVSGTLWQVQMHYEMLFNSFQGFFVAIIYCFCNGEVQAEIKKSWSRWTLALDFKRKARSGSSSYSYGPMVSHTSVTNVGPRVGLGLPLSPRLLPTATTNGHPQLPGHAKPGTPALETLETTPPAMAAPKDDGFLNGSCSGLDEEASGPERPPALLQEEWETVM
Sequence of Atrial natriuretic peptide receptor 2 (Homo sapiens) (P20594 whole entry, looked up): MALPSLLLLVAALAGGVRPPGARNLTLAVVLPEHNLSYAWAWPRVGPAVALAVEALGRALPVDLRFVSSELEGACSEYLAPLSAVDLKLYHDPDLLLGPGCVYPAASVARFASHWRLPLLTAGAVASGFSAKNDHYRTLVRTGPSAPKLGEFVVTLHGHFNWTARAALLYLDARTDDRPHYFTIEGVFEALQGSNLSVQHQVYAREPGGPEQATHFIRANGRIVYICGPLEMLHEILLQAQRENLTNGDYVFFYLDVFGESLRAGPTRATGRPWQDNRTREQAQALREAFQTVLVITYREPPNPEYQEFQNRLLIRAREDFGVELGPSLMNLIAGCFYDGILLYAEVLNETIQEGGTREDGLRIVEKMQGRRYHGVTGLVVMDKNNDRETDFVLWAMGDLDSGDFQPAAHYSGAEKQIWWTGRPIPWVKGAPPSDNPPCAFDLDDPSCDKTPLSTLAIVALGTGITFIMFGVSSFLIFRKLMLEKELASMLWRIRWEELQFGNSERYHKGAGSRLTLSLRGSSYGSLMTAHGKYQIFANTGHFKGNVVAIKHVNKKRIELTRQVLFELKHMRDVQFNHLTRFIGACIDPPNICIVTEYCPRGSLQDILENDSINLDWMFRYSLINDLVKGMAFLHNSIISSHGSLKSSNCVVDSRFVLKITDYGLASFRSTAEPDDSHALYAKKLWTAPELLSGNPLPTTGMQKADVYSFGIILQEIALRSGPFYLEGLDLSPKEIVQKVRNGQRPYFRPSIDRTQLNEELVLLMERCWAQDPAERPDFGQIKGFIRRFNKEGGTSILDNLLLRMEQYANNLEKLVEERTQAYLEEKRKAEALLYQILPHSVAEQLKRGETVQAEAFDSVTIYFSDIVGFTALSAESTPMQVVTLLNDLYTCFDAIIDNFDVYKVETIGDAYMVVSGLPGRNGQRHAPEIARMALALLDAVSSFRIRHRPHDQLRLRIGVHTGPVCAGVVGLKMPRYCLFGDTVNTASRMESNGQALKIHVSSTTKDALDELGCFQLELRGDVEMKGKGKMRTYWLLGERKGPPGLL

As for `Oc1ccc2[nH]cc(CCCCN3CC=C(c4ccccc4)CC3)c2c1`, the Potency entry in test [1], in test [2], in [3], in test [4], in test [5] and in test [6] was “inactive” in each case. Also, in test [7], the Potency entry is “inactive”.

As to `COCC(=O)N(c1c(C)cccc1C)C(C)C(=O)OC` (stereo unspecified), the Potency result in [1], in test [2], in test [3], in test [4], in test [5] and in test [6] was “inactive” throughout. The Potency result in test [7] was “inactive”.

Consider `CNC(=O)Oc1cccc2ccccc12`, for which the Potency result in [1], in test [2], in test [3], in [4], in test [5] and in test [6] was “inactive” in each case. Also, the Potency entry in [7] was “inactive”.

In the case of `CC1=C2[C@H]3OC(=O)[C@@H](C)[C@@H]3CC[C@@]2(C)C=CC1=O`, the Potency result in test [1], in test [2], in test [3], in test [4], in [5] and in test [6] was “inactive” throughout. In test [7], the Potency result was “inactive”.

With `CC(C)=C[C@@H]1[C@@H](C(=O)OCc2coc(Cc3ccccc3)c2)C1(C)C`, the Potency result in test [1], in test [2], in [3], in [4], in test [5] and in [6] was “inactive” in each case. In addition, in test [7], the Potency result is “inactive”.

Turning to `C[N+]1(C)[C@@H]2CC[C@H]1CC(OC(=O)C(CO)c1ccccc1)C2` (stereo partly specified), the Potency result in test [1], in [2], in test [3], in [4], in test [5] and in test [6] was “inactive” in each case. The Potency entry in test [7] is “inactive”.

With `C[C@@H]1C[C@@H]([C@H](O)CC2CC(=O)NC(=O)C2)C(=O)[C@@H](C)C1`, the Potency was 132 nM (active) in test [8]; “inactive and 93.5 nM (active)” in [4]; 968 nM (active) in [5]; 158 nM (active) and 432 nM (active) in test [6]; 1090 nM (active) in test [7].

Consider `CCC1(c2ccccc2)CCC(=O)NC1=O` (stereo unspecified), for which the Potency result in test [1], in test [2], in test [3], in [4], in test [5] and in [6] was “inactive” in each case. Also, in test [7], the Potency entry is “inactive”.

For `Cc1c(Cl)c(=O)oc2cc(OP(=O)(OCCCl)OCCCl)ccc12`, the Potency result in [1], in [2], in [4], in test [5], in [6] and in test [7] was “inactive” each time. Besides, the Potency in test [3] was 6510 nM (active).

With `CCC1(CC)C(=O)NC(=O)NC1=O`, the Potency result in [1], in [2], in test [3], in test [4], in test [5] and in test [6] was “inactive” throughout. Besides, the Potency entry in [7] is “inactive”.

With `O=c1n(Cl)c(=O)n(Cl)c(=O)n1Cl`, the Potency result in test [1], in test [2], in test [3], in [4], in [5] and in [6] was “inactive” each time. Besides, the Potency result in test [7] was “inactive”.

For `Oc1c(Br)cc(Br)cc1Br`, the Potency result in test [1], in test [2], in test [3], in [4], in test [5] and in [6] was “inactive” each time. Further, in test [7], the Potency entry was “inactive”.

As to `C[C@]12Cc3nonc3C[C@@H]1CC[C@@H]1[C@@H]2CC[C@@]2(C)[C@H]1CC[C@]2(C)O`, the Potency result in test [1], in [2], in test [4], in [5] and in test [7] was “inactive” each time. In addition, the Potency in [3] was 5800 nM (active).

With `CCC(=O)O[C@H]1CC[C@H]2[C@@H]3CCC4=CC(=O)CC[C@]4(C)[C@H]3CC[C@]12C`, the Potency result in test [1], in [2], in test [4], in [5], in test [6] and in test [7] was “inactive” in each case. In addition, the Potency in test [3] was 2780 nM (active).

On to `CC(C)[N+](C)(CCC(C(N)=O)(c1ccccc1)c1ccccc1)C(C)C`, for which the Potency entry in test [1], in test [2], in [3], in [4], in [5] and in test [6] was “inactive” each time. Also, the Potency entry in test [7] was “inactive”.

As to `CCN(Cc1ccc(Cl)nc1)/C(=C/[N+](=O)[O-])NC`, the Potency result in test [1], in test [2], in test [3], in test [4], in test [5] and in test [6] was “inactive” in each case. For the same molecule, the Potency entry in [7] is “inactive”.

Turning to `NCc1cccnc1`, the Potency result in test [1], in [2], in test [3], in test [4], in test [5] and in test [6] was “inactive” each time. Besides, the Potency result in test [7] is “inactive”.

Consider `CCC1(c2cccc(O)c2)CCCCN(C)C1` (stereo unspecified), for which the Potency result in test [1], in [2], in test [3], in [4], in test [5] and in test [6] was “inactive” in each case. Besides, in test [7], the Potency entry is “inactive”.

For the molecule `COP(=O)(OC)C(O)C(Cl)(Cl)Cl` (stereo unspecified), the Potency entry in test [1], in test [2], in test [3], in test [4], in [5] and in [6] was “inactive” each time. In [7], the Potency result is “inactive”.

`COc1ccc(CN2CCNCC2)c(OC)c1OC`: the Potency entry in test [1], in test [2], in [3], in [4], in test [5] and in test [6] was “inactive” throughout. In [7], the Potency entry was “inactive”.

Take `COc1ccc(C(=O)N2CCCC2=O)cc1`: the Potency entry in [8], in test [1], in test [2], in test [3], in [4] and in [5] was “inactive” in each case. In addition, the Potency result in test [6] and in test [7] was “inactive” throughout. Also, the molecule was called inactive in test [9], in test [10], in test [11], in test [12], in test [13] and in [14]. Besides, in test [15], the outcome was inactive.

On to `COC(=O)C1=CCCN(C)C1`, for which the Potency result in test [1], in test [2], in test [3], in [4], in test [5] and in test [6] was “inactive” throughout. In addition, the Potency entry in test [7] was “inactive”. Also, the molecule was called inactive in [9], in test [10], in [11], in test [12], in test [13] and in [14]. Also, in test [15], the molecule was classed as inactive.

As for `C#C[C@]1(O)C=C[C@H]2[C@@H]3CCC4=CC(=O)CC[C@@H]4[C@H]3CC[C@@]21CC`, the Potency entry in [1], in [2], in [4], in test [5], in test [6] and in test [7] was “inactive” throughout. In addition, the Potency in [3] is 6510 nM (active).

Consider `C[C@H](N)[C@H](O)c1ccc(O)c(O)c1`, for which the Potency entry in test [1], in test [2], in [3], in test [4] and in test [5] was “inactive” in each case.

Take `CC(Cc1ccccc1)NCc1ccccc1Cl` (stereo unspecified): the Potency entry in test [1], in [2], in test [3], in test [4], in test [5] and in [6] was “inactive” throughout. Moreover, in test [7], the Potency entry was “inactive”.

Turning to `N#Cc1nn(-c2c(Cl)cc(C(F)(F)F)cc2Cl)c(N)c1S(=O)C(F)(F)F` (stereo unspecified), the Potency result in test [1], in test [2], in test [3] and in test [4] was “inactive” in each case.

In the case of `C[C@@H]1O[C@@H](O[C@@H]2C=C3CC[C@@H]4[C@H](CC[C@]5(C)[C@@H](c6ccc(=O)oc6)CC[C@]45O)[C@@]3(C)CC2)[C@H](O)[C@H](O)[C@H]1O`, the Potency is 100 nM (active) in test [1], 24.8 nM (active) in [2] and 19.7 nM (active) in test [3]. The Potency entry in test [4], in test [5], in test [6] and in test [7] was “inactive” throughout.
